# PubChem BioAssay (NCATS)
# Several values for one entry are separate records, joined by “and”; a condition that tells them apart may be missing. Equal values may be shown once. Results filed as inconclusive are left out. Where a call stands in place of a potency, no number is given. Activity calls are given as the source filed them. Unless noted, the call rests on the fitted dose curve; in most records, active means well fitted curve in either direction with a large enough effect (not every such curve was filed as active); inconclusive means small, poorly fitted or top-dose-only effect, or another doubt; inactive means flat fitted curve, though single readings scatter.
# What was measured:
# [1] = AP1 Signaling Pathway (AID 357);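 further: ME-180 reporter cells stimulated with EGF at its EC50 level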
# How it was run: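 Read-out was the 460nm/530nm emission ratio (excitation 405nm) after CCF4 loading for 2.5 hours at room temperature. Cells carried an AP-1-driven beta-lactamase reporter, were stimulated with EC50 EGF plus compound for 5 hours, and AC50 values came from titrations.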
# [2] = NFAT Signaling Pathway (AID 444); settings: Jurkat NFAT-bla M1, carbachol, beta-lactamase ratio, 5 h; at 17.2 µM (top of the series);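 further: carbachol stimulus at about its EC50 of 1 µM final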
# How it was run: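 Jurkat cells with NFAT-driven β-lactamase reporter and co-expressed M1 receptor, stimulated with carbachol (final 1 uM, ~EC50), compound titration, 5 h at 37 °C. CCF4 loaded 1 h at RT; 460/530 nm ratio gave %activity and AC50.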
# [3] = Stat Signaling Pathway (AID 446);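 further: ME-180 cervical cancer cells given 40 pM IL-6 alongside compound; SIE-controlled beta-lactamase reporter measured as 460/530 nm FRET emission ratio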
# How it was run: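 Reporter line: ME-180 cervical carcinoma, SIE-beta-lactamase. Treatment: compound with 40 pM IL-6, 5 hrs, 37 C, in low-serum OPTI-MEM with 10 mM HEPES pH 7.3. Detection: 460/530 nm fluorescence.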
# [4] = target: Glucocorticoid receptor (Homo sapiens) (UniProt P04150); test: GR-GFP Redistribution (AID 450;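 active means compounds whose dose series gives a full or clear partial fitted curve of increased nuclear translocation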; further: potency means the concentration at half of the fitted maximal effect); settings: U2OS GR-GFP nuclear translocation, laser cytometry, 2 h
# Sequence of Glucocorticoid receptor (Homo sapiens) (P04150 whole entry, looked up, the tested form may be a part): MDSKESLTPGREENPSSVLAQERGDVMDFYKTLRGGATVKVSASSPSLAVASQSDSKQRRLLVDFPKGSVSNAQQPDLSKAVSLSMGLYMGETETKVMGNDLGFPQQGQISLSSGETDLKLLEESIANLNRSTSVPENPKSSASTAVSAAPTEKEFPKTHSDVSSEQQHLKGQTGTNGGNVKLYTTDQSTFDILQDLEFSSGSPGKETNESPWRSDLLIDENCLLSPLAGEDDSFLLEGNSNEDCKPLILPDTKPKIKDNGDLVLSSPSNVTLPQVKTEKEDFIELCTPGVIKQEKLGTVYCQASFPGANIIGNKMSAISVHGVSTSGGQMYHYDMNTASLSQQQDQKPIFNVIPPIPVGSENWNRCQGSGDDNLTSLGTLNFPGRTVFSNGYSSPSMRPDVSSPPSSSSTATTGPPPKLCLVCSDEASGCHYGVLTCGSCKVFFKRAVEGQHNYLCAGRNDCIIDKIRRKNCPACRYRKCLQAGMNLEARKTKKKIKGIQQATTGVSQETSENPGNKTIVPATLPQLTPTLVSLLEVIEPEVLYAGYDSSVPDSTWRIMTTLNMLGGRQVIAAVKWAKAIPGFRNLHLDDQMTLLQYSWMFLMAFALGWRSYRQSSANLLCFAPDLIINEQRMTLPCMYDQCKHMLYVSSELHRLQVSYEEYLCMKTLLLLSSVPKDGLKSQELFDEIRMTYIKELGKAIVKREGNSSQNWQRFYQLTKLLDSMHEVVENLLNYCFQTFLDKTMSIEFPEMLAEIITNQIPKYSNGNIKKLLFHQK
# [5] = target: Glucocorticoid receptor (Homo sapiens) (UniProt P04150); test: GR-EFC Redistribution (AID 451; calls by dose curve; further: potency means the concentration at half of the fitted maximal effect); settings: CHO-K1 GR-EFC translocation, beta-gal luminescence, 2 h
# How it was run: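 CHO-K1 cells expressing nuclear EA and GR-ED fragments of b-gal; compounds titrated up to 46 uM final, 2 h at 37 C. GR nuclear translocation read as complemented b-gal luminescence after 1 h RT detection.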
# [6] = target: Mitogen-activated protein kinase 10 (Mus musculus) (UniProt Q61831); test: JNK3 AlphaScreen Assay (AID 530);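 further: kinase came from lysate of stimulated human HepG2 cells; signal reports phosphorylation of biotinylated GST-cJun 1-79 at Ser73 with 10 µM ATP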
# How it was run: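 Pre-activated (IL-1β/TNFα) JNK3 in HepG2 lysates phosphorylates biotin-GST-cJun(1-79), 10 uM ATP; anti-phospho-cJun(Ser73) AlphaScreen read at room temperature, pH 7.6 Tris buffer. Compounds pre-incubated 15 min as titrations.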
# [7] = target: 3',5'-cyclic-AMP phosphodiesterase 4B (Homo sapiens) (UniProt Q07343); test: qHTS Assay for Inhibitors of PDE-IV (AID 607; active means well fitted activation curve with a large enough effect in the main read-out, with a control signal flat, not every such curve was filed as active)
# Sequence of 3',5'-cyclic-AMP phosphodiesterase 4B (Homo sapiens) (Q07343 whole entry, looked up): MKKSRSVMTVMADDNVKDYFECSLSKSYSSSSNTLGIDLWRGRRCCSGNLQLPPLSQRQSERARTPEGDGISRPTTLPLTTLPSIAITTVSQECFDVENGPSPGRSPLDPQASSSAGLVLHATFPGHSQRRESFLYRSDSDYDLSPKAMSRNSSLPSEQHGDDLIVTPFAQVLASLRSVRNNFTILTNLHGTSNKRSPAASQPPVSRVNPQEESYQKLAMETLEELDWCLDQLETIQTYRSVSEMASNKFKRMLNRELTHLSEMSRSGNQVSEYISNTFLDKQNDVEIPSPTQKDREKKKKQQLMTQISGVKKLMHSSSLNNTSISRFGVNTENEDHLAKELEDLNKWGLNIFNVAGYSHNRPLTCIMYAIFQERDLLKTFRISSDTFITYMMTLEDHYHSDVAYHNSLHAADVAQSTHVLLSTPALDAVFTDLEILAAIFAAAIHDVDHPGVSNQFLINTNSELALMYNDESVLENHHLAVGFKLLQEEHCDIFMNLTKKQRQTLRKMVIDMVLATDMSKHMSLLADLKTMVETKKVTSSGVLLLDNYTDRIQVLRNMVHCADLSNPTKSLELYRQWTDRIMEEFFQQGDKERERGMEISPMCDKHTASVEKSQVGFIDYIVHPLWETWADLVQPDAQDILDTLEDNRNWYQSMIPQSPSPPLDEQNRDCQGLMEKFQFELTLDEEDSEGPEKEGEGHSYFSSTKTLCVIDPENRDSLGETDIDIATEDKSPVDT
# How it was run: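 Cell-based read-out of cAMP via a modified cyclic nucleotide-gated channel and membrane potential dye (535/590 nm) in HEK293 cells expressing PDE4 endogenously. Compounds tested up to 22.9 uM final; 100 uM RO 20-1724 reference.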
# [8] = qHTS Assay for Lipid Storage Modulators (AID 1519; calls by dose curve); settings: Drosophila S3 cells, BODIPY lipid droplet/cell ratio, laser cytometry, cells loaded with oleic acid
# How it was run: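 Cells seeded at 5,000 per well were treated with compounds over a concentration series and loaded with oleic acid (400 uM, as added). Lipid droplet fluorescence (488 nm excitation, 500-530 nm channel) was read by laser-scanning cytometry and normalized to 20 uM Triacsin C.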
# [9] = target: Ubiquitin carboxyl-terminal hydrolase 1 (Homo sapiens) (UniProt O94782); test: Inhibitors of USP1/UAF1: Pilot qHTS (AID 504865; active means well fitted curve in the direction sought with a large enough effect; an effect the other way counts as inactive or inconclusive;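 further: rhodamine fluorescence freed from ubiquitin-rhodamine substrate followed over time; top concentration of the series differs between compounds; nearly all actives have a fitted effect of over 35% in size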)
# Sequence of Ubiquitin carboxyl-terminal hydrolase 1 (Homo sapiens) (O94782 whole entry, looked up): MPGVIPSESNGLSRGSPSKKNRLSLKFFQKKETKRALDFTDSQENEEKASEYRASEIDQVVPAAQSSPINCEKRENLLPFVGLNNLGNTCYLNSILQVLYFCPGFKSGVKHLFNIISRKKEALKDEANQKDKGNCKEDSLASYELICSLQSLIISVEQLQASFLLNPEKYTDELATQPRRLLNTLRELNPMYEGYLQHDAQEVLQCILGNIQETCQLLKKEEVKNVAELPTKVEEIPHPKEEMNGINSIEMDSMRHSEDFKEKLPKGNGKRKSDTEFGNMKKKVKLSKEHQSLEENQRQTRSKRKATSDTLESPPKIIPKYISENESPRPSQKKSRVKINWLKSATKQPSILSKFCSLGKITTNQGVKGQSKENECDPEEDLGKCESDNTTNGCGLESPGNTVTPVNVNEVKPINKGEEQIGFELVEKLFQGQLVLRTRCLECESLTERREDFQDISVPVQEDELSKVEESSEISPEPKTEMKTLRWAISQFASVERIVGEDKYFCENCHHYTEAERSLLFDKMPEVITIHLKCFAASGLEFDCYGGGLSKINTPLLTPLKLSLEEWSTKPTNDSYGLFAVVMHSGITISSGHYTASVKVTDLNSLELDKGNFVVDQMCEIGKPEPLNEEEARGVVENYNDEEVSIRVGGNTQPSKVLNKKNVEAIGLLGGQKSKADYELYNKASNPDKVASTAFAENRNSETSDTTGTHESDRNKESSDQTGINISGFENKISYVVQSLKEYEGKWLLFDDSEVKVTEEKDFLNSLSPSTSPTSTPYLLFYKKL
# How it was run: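 Deubiquitinase activity followed as kinetic rhodamine fluorescence release from 150 nM Ub-Rho. 1 nM USP1/UAF1 with compound, after 15 min room-temperature preincubation, in HEPES pH 7.8 buffer containing TCEP, EDTA, BSA and Tween-20.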
# [10] = target: Cytochrome P450 3A4 (Homo sapiens) (UniProt P08684); test: qHTS Assay for Inhibitors and Substrates of Cytochrome P450 3A4 (AID 884; active means well fitted curve in the direction sought with a large enough effect; an effect the other way counts as inactive or inconclusive; further: nearly all actives have a fitted effect of over 50% in size)
# Sequence of Cytochrome P450 3A4 (Homo sapiens) (P08684 whole entry, looked up): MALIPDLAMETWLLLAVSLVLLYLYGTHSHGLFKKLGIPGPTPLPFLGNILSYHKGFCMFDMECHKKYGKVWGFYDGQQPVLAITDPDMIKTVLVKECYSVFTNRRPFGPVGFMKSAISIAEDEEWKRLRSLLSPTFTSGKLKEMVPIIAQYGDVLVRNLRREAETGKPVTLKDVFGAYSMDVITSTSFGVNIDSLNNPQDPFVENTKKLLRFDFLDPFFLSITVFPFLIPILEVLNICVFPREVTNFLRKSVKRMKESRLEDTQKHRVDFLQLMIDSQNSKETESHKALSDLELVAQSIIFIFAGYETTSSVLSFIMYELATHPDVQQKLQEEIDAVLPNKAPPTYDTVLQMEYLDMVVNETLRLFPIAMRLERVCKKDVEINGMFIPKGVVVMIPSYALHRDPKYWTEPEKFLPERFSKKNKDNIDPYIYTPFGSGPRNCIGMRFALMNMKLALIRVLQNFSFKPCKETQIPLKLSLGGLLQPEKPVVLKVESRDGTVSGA
# How it was run: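 20 nM human CYP3A4 with 25 uM Luciferin-PPXE (at KM) in 200 mM KPO4, preincubated 10 min with compound; NADPH regeneration started a 60 min RT reaction. Luciferin detected by luminescence, normalized to 57 uM ketoconazole as full inhibition.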
# [11] = Confirmation and Secondary Assay for Modulators of Hemoglobin Beta Chain Splicing at IVS2 654 locus (AID 910; active means well fitted curve in the direction sought with a large enough effect; an effect the other way counts as inactive or inconclusive;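 further: HeLa cells stably carrying EGFP split by mutant beta-globin IVS2-654 intron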)
# How it was run: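 HeLa cells stably expressing EGFP interrupted by β-globin IVS2-654 intron, seeded overnight in Opti-MEM/2% FCS, then treated 2 days at 37 °C. Restored splicing read as total peak GFP intensity per well by laser scanning cytometry (488 nm excitation, 500–520 nm emission); 500 nM antisense PNA as control.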
# [12] = Confirmation and Secondary Assay for Modulators of Hemoglobin Beta Chain Splicing at IVS2 705 locus (AID 930; active means well fitted curve in the direction sought with a large enough effect; an effect the other way counts as inactive or inconclusive;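 further: HeLa cells stably expressing the EGFP-705 splicing reporter; GFP fluorescence per well restored by corrected splicing of the IVS2-705 intron in EGFP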)
# How it was run: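 Assay measures total GFP intensity per well in HeLa EGFP-705 cells after 2 days with compound; mis-splicing normally truncates EGFP, so fluorescence indicates corrected splicing.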
# [13] = target: ATP-dependent 6-phosphofructokinase (Trypanosoma brucei brucei) (UniProt O15648); test: qHTS Assay to Find Inhibitors of T. brucei phosphofructokinase: hit validation (AID 492961; active means well fitted curve in the direction sought with a large enough effect; an effect the other way counts as inactive or inconclusive;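 further: luminescence reports ADP formed as PFK phosphorylates fructose-6-phosphate with ATP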)
# Sequence of ATP-dependent 6-phosphofructokinase (Trypanosoma brucei brucei) (O15648 whole entry, looked up): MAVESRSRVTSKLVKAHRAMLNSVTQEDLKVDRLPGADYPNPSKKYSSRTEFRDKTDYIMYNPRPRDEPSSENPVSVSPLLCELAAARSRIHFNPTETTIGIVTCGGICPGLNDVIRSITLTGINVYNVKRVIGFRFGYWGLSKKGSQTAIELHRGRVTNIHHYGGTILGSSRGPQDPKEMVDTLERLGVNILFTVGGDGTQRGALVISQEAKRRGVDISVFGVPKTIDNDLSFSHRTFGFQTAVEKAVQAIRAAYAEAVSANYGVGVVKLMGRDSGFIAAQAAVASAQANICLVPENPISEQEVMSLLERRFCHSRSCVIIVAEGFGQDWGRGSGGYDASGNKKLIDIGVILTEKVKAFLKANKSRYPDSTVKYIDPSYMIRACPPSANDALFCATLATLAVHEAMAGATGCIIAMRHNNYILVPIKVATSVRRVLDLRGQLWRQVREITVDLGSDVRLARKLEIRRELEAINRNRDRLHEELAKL
# How it was run: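 Compounds titrated; %activity normalized to 0x and 1x enzyme controls, curve-fitted. Readout: ADP-Glo luminescence after 45 min room-temperature reaction of 1.25 nM PFK, 0.1 mM ATP, 0.5 mM F6P, pH 8.0.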
# [14] = target: Luciferin 4-monooxygenase (Photinus pyralis) (UniProt P08659); test: Biochemical firefly luciferase enzyme assay for NPC (AID 624030; active means well fitted curve in the direction sought with a large enough effect; an effect the other way counts as inactive or inconclusive;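 further: purified P. pyralis luciferase at 10 nM with luciferin and ATP substrate; nearly all actives have a fitted effect of over 70% in size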)
# Sequence of Luciferin 4-monooxygenase (Photinus pyralis) (P08659 whole entry, looked up): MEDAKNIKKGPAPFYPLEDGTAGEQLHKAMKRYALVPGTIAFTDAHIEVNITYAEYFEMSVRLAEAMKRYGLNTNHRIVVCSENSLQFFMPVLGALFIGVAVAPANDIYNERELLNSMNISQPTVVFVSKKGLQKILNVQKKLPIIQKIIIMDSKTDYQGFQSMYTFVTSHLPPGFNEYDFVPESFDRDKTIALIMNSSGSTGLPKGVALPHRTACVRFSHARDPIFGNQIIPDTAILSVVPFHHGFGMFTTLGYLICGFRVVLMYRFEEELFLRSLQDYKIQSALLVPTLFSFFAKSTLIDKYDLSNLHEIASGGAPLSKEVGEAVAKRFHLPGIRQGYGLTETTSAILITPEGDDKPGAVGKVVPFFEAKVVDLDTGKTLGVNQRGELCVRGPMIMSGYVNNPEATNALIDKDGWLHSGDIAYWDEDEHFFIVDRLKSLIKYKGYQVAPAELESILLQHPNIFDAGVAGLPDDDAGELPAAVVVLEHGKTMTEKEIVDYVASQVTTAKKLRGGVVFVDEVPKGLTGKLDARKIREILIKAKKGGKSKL
# How it was run: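 Purified P. pyralis luciferase at 10 nM in 50 mM Tris Acetate (final), luminescence read within 5 minutes of enzyme addition to compounds. Activity normalised to PTC124 versus DMSO; concentration-response curves classed by r2, magnitude and activity.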
# [15] = qHTS profiling for inhibitors of Plasmodium falciparum proliferation (AID 504749; active means well fitted curve in the direction sought with a large enough effect; an effect the other way counts as inactive or inconclusive; further: nearly all actives have a fitted effect of over 60% in size); settings: P. falciparum in erythrocytes, SYBR Green DNA, 72 h
# How it was run: (§1)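 P. falciparum-infected erythrocytes (0.3% parasitemia, 2.5% hematocrit) incubated with compound 72 h at 37 C, 5% CO2. Parasite DNA detected by SYBR Green after lysis, overnight at room temperature; normalised to 0.29 uM artemisinin and DMSO.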
# CP192 = test: as above; settings: P. falciparum in erythrocytes, SYBR Green DNA, 72 h; series mostly up to 28.7 µM
# How it was run: as §1
# CP211 = test: as above; settings: P. falciparum in erythrocytes, SYBR Green DNA, 72 h; series mostly up to 28.7 µM
# How it was run: as §1
# CP286 = test: as above; settings: P. falciparum in erythrocytes, SYBR Green DNA, 72 h; series mostly up to 28.7 µM
# How it was run: as §1
# P94_40 = test: as above; settings: P. falciparum in erythrocytes, SYBR Green DNA, 72 h; series mostly up to 28.7 µM
# How it was run: as §1
# [16] = target: Cytochrome P450 3A4 (Homo sapiens) (UniProt P08684); test: qHTS Assay for Activators of Cytochrome P450 3A4 (AID 885; active means well fitted curve in the direction sought with a large enough effect; an effect the other way counts as inactive or inconclusive; further: nearly all actives have a fitted effect of over 65% in size)
# How it was run: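 Signal was normalized against complete inhibition by 57 uM ketoconazole. The reaction used 20nM CYP3A4 with 25uM Luciferin-PPXE, 10-min compound preincubation and a 60-min NADPH-supported step at RT.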
# [17] = measured here: cell count channel max response
# [18] = measured here: lipid channel max response
smiles,measurement,setting,value
C[C@H]1CC[C@@H]2[C@@H](C)C(=O)O[C@H]3O[C@@]4(C)CC[C@H]1[C@@]32OO4,outcome,[1],inactive
same,"activity change, negative = inhibition",[2],-0.23% (inactive)
same,outcome,[3],inactive
same,Potency,[4],> 20.6 µM (inactive)
same,Potency,[5],> 20.6 µM (inactive)
same,outcome,[6],inactive
same,Potency,[7],inactive
same,"activity change, negative = inhibition",[8]; at 25.7 µM (top of the series),-3.8% (inactive)
same,max response,[8]; [17],-10.2%
same,max response,[8]; [18],-15%
same,Potency,[9],inactive
Oc1ccc2c3c1O[C@H]1[C@@H](O)CC[C@]4(O)[C@H](C2)N(CC2CCC2)CC[C@@]314,outcome,[1],inactive
same,"activity change, negative = inhibition",[2],-1.63% (inactive)
same,outcome,[3],inactive
same,Potency,[4],> 20.6 µM (inactive)
same,Potency,[5],> 20.6 µM (inactive)
same,outcome,[6],inactive
same,Potency,[7],inactive
same,"activity change, negative = inhibition",[8]; at 25.7 µM (top of the series),-2.99% (inactive)
same,max response,[8]; [17],3.75%
same,max response,[8]; [18],0.408%
same,Potency,[9],inactive
CC(=O)[C@@H]1CC[C@H]2[C@H]3CC[C@H]4C[C@@H](O)CC[C@]4(C)[C@@H]3C(=O)C[C@@]12C,outcome,[1],inactive
same,"activity change, negative = inhibition",[2],-7.61% (inactive)
same,outcome,[3],inactive
same,outcome,[6],inactive
same,Potency,[7],inactive
same,"activity change, negative = inhibition",[8]; at 25.7 µM (top of the series),-4.19% (inactive)
same,max response,[8]; [17],-12.1%
same,max response,[8]; [18],-15.2%
COP(=O)(OC)[C@@H](O)C(Cl)(Cl)Cl,outcome,[1],inactive
same,"activity change, negative = inhibition",[2],-11.8% (inactive)
same,outcome,[3],inactive
same,Potency,[4],> 20.6 µM (inactive)
same,Potency,[5],> 20.6 µM (inactive)
same,outcome,[6],inactive
same,Potency,[7],inactive
same,"activity change, negative = inhibition",[8]; at 25.7 µM (top of the series),-2.04% (inactive)
same,max response,[8]; [17],5.96%
same,max response,[8]; [18],2.5%
same,Potency,[9],inactive
COc1cc2c(cc1OC)[C@@]13CCN4CC5=CCOC6CC(=O)N2C1[C@H]6[C@@H]5C[C@@H]43 (stereo not given in full),Potency,[10],inactive
same,Potency,[11],inactive
same,Potency,[12],inactive
same,"activity change, negative = inhibition",[8]; at 57.5 µM (top of the series),14% (inactive)
same,max response,[8]; [17],9.29%
same,max response,[8]; [18],26.2%
same,Potency,[13],inactive
same,Potency,[9],inactive
same,Potency,[14],inactive
same,"activity, negative = inhibition","[15]; at 28.7 µM (top of the series), parasite line A",-1.63% (inactive)
same,"activity, negative = inhibition","[15]; at 28.7 µM (top of the series), parasite line B",1.63% (inactive)
same,Potency,CP192,inactive
same,Potency,CP211,inactive
same,Potency,CP286,inactive
same,Potency,P94_40,inactive
COc1cc2c(cc1O)C[C@H]1c3c(cc(O)c(OC)c3-2)CCN1C,"activity change, negative = inhibition",[2],-8.08% (inactive)
same,outcome,[3],inactive
same,Potency,[4],> 20.6 µM (inactive) and > 46 µM (inactive)
same,Potency,[5],> 20.6 µM (inactive) and > 46 µM (inactive)
same,outcome,[6],inactive
same,Potency,[7],inactive
same,Potency,[16],inactive
same,"activity change, negative = inhibition",[8]; at 25.7 µM (top of the series),0.193% (inactive)
same,max response,[8]; [17],3.24%
same,max response,[8]; [18],4.01%
same,Potency,[9],inactive
CNC[C@H](O)c1ccc(O)cc1,outcome,[1],inactive
same,outcome,[3],inactive
same,Potency,[4],> 46 µM (inactive) and > 20.6 µM (inactive)
same,Potency,[5],> 46 µM (inactive) and > 20.6 µM (inactive)
same,outcome,[6],inactive
same,Potency,[7],inactive
same,"activity change, negative = inhibition",[8]; at 25.7 µM (top of the series),-0.0081% (inactive)
same,max response,[8]; [17],-14.8%
same,max response,[8]; [18],-11.6%
same,Potency,[13],inactive
same,Potency,[9],inactive
same,Potency,[14],inactive
same,"activity, negative = inhibition","[15]; at 12.8 µM (top of the series), parasite line A",3.3% (inactive)
same,"activity, negative = inhibition","[15]; at 12.8 µM (top of the series), parasite line B",13.2% (inactive)
same,Potency,CP192,inactive
same,Potency,CP211,inactive
same,Potency,CP286,inactive
same,Potency,P94_40,inactive
